POLK inh = blocks human DNA polymerase kappa activity; Q9UBT6; purified Pol kappa, fluorescent DNA synthesis assay, 10 min; Potency, µM (highest dose often 107 µM), for inactives: at the top dose activity, negative = inhibition, hits mostly inhibitors; hit rate 0.53% among 400,000; AID 588579; also: potency is read from the fitted curve at half-maximal effect; % is scaled to controls: 0 for no effect and ±100 for the full control effect
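Pol kappa 10 nM + cpd, 15 min RT; start w/ substrate 50 nM final; fluorescence kinetic read, 0 and 10 min. Neg ctrl: buffer, no enzyme.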
WRN inhibitor = blocks human WRN helicase. WRN helicase unwinding, fluorescent forked duplex, kinetic. hit rate 0.46% among 360,000. AID 651768. Potency, µM (top dose mostly 114 µM), inactives show top-dose activity change, negative = inhibition, actives largely listed as inhibitors. Q14191; also: potency is read from the fitted curve at half-maximal effect; % is scaled to controls: 0 for no effect and ±100 for the full control effect; nearly all actives have a fitted effect of over 55% in size
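Screening of the MLSMR collection measured strand separation of a quenched forked DNA duplex (100 nM) by 20 nM WRN with 2 mM ATP, all final. Compounds were preincubated with enzyme 15 min at room temperature.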
Pol beta inh = blocks human DNA polymerase beta activity; P06746; Pol beta primer extension/strand displacement, fluorescence kinetic; Potency, µM (highest dose often 114 µM), for inactives: top-dose activity change, negative = inhibition, most hits filed as inhibitors; hit rate 1.3% among 340,000; also: potency is read from the fitted curve at half-maximal effect; % is scaled to controls: 0 for no effect and ±100 for the full control effect
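Values derive from four-parameter Hill fits of normalized kinetic data: reads at 0 and 10 min following addition of 50 nM substrate to 10 nM Pol beta preincubated 15 min with compound.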
POLH inh = inhibitors of human DNA polymerase eta | hit rate 1.2% among 390,000 | Potency, µM (top dose mostly 114 µM), inactives show at the top dose activity change, negative = inhibition, hits mostly inhibitors | recombinant Pol eta, fluorescent DNA replication assay | Q9Y253; also: potency is read from the fitted curve at half-maximal effect; % is scaled to controls: 0 for no effect and ±100 for the full control effect
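Fluorescent replication assay: 50 nM final substrate added after a 15 min room-temperature compound preincubation with 10 nM enzyme. Signal taken at 0 min and again at 10 min.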
PI5P4Ka inh = PI5P4K alpha (human) kinase inhibition | max response, % | P48426 | hit rate 1.2% among 330,000 | PI5P4Kalpha enzyme, ADP-Glo luminescence, 60 min; active compounds read low; active = max response of -50% or lower; inconclusive = between -30% and -50%; inactive = -30% or higher; also: value at the top dose of about 77 µM; % is scaled to controls: 0 for no effect and ±100 for the full control effect
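Enzyme plus substrate dispensed, test compounds pinned in, then ATP (5 microM final) added. After 60 min at RT, ADP-Glo reagent 1 for 45 min and reagent 2 for 30 min preceded luminescence imaging.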
POLI inh = DNA polymerase iota (human) inhibition; hit rate 1% among 390,000; AID 588590; Potency, µM (top dose mostly 115 µM), inactives show top-dose activity, negative = inhibition, most hits filed as inhibitors; Pol iota fluorescent replication assay, 10 min; also: potency is read from the fitted curve at half-maximal effect
Target sequence (Q9UNA4 whole entry, looked up): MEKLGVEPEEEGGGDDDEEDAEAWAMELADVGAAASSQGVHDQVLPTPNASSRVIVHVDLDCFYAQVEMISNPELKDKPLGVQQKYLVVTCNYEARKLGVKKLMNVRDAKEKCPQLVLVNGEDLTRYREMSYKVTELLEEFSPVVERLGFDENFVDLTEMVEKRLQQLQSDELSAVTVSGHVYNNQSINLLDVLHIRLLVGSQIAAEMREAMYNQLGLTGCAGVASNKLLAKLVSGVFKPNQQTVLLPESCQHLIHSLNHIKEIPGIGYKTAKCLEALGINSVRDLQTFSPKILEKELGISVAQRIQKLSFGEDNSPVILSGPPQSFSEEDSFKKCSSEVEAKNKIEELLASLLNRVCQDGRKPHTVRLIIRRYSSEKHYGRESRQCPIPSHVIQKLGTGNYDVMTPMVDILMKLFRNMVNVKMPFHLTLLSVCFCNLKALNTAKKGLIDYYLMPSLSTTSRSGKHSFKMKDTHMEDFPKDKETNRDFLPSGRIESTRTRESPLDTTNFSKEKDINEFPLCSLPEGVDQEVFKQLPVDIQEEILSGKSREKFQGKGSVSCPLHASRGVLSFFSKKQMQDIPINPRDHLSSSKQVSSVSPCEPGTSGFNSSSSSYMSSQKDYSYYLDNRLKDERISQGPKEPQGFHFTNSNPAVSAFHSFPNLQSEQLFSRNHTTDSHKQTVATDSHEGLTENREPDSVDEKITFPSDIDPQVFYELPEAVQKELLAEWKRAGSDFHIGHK
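Pol iota at 10 nM preincubated 15 min with compounds at room temperature; reaction started with fluorescent substrate, 50 nM final. Fluorescence read kinetically at 0 and 10 min; buffer-only wells as negative control.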
* marks the source's active call; other numbers are inactive results; ? = inconclusive; / = no result shown; ! = not confirmed by another sample; [ ] = remark or other dose. Only some compounds are listed: those with a hit (about 2.8% of all), similar ones and a draw of the others. Unless noted, calls follow the shape of the dose curve; as a rule, active = well fitted curve in the direction sought with a large enough effect; inconclusive = small, poorly fitted or top-dose-only effect, or another doubt; inactive = no such curve, though single readings can be large; an effect the other way counts as inactive or inconclusive.

SMILES	POLK inh	WRN inhibitor	Pol beta inh	POLH inh	PI5P4Ka inh	POLI inh
C/C(=N/NC(=O)c1cc(-c2cccc([N+](=O)[O-])c2)n[nH]1)c1cccc(O)c1	3%	-1%	21%	-6%	-1	-25%
CCCCC(CC)CNC(=O)Cc1ccc(-n2c(=O)[nH]c3ccccc3c2=O)cc1 (centres undefined)	-12%[60.1 µM]	/	30%	-11%	/	13%
CCOC(=O)c1cc(-c2ccc(C)cc2)n(CCCC(=O)Nc2cc(C)ccc2C)c1	-9%[60.1 µM]	/	21%	6%	/	7%
O=C1NC(=O)/C(=C\c2ccc(Oc3cnccn3)cc2)S1	-3%	-8%[57.1 µM]	0%	-7%	-3	51%
Cc1cccc(C(=O)Nc2cc(-c3ccccc3F)nn2-c2ccccc2)c1	-13%[60.1 µM]	/	-1%	-7%	/	-8%
CC(=O)Oc1ccc2nonc2c1OC(C)=O	3.2µM*	/	/	/	/	3.5µM*
Cc1ccc2nc(-c3ccc(C)c(NC(=O)COc4ccc(Br)cc4)c3)oc2c1	3%	/	/	/	/	-5%
O=c1cc(O)c2sc(Nc3ccc(F)c(Cl)c3)nc2[nH]1	-2%	?	56µM*	-12%	-69*	43%
Cc1cc(=O)oc2cc(Oc3ncccc3[N+](=O)[O-])ccc12	-10%	3%	?	-8%	-25	97%
CN1C(=O)/C(=C/c2ccc(-c3ccccc3[N+](=O)[O-])o2)SC1=Nc1ccc(Cl)c(C(=O)O)c1	?	56µM*	14µM*	20µM*	-60*	?
CC1(C)[C@@H](O)CC[C@]2(C)C3C(O)C=C4[C@H]5C[C@@](C)(CO)CC[C@]5(C)CC[C@]4(C)[C@]3(C)CC[C@@H]12 (some centres undefined)	-9%	-1%	0%	?	-62*	29%
Cc1ccc(NC(=S)/C(C#N)=C2/Nc3ccccc3S2)cc1	/	-30%	/	40µM*	-27	/
CCOC(=O)c1cc(S(=O)(=O)Nc2ccc(OC(F)(F)F)cc2)[nH]n1	-6%[60.1 µM]	/	-9%	-3%	/	-5%
O=C(Nc1ccc(Cl)cc1Cl)c1cc(S(=O)(=O)NCc2ccc3c(c2)OCO3)ccc1F	0%[60.1 µM]	/	-7%	-19%	/	-6%
CCN(CC)CCCC(C)Nc1cc(/C=C/c2ccccc2Cl)nc2cc(Cl)ccc12 (centres undefined)	2%[19.4 µM]	/	/	/	/	71µM*
CC(C)Sc1nnc(NC(=O)c2ccco2)s1	-17%	-3%[57.1 µM]	-22%	89µM*	-7	?
S=c1[nH]nc(NCCCN2CCOCC2)s1	-8%	-6%	-18%	-3%	-69*	-6%
CC(=O)N1CCC2(CC1)OC(=O)C(C)=C2C(=O)Nc1cccc(Cl)c1C	-8%	/	39%	-4%	/	-1%
O=[N+]([O-])c1ccc2c(c1)C=C/C2=C\c1ccc(C=S)cc1	-10%	/	/	/	/	0%
Cc1nonc1C(=O)N/N=C/c1ccc(O)c(O)c1	-7%	4%	-16%	-20%	-17	-11%
Cc1c(OCc2ccc(C(=O)O)o2)ccc2c3c(c(=O)oc12)CCC3	5%[60.1 µM]	-27%	35µM*	18µM*	/	40µM*
CC1=NN(c2nc(-c3ccc(C)cc3)cs2)C(=O)C1N=Nc1cccc(O)c1 (centres undefined)	?	-33%	13µM*	?	-71*	?
CCC(C)Nc1ccc(NC(C)CC)cc1 (centres undefined)	2.5µM*!	-1%	/	-12%	-26	4%
CC(=O)c1cccc(NCc2ccccc2-c2nnc(-c3ccccc3)o2)c1	-15%	/	3%	-7%	/	5%
O=C(Cn1ncc2c3ccccc3n(Cc3cccc(Cl)c3)c2c1=O)N1CCCCCC1	-25%	/	25µM*	-20%	/	?
SMILES	POLK inh	WRN inhibitor	Pol beta inh	POLH inh	PI5P4Ka inh	POLI inh
CC/C(C)=N/Nc1nc2c(c(=O)[nH]c(=O)n2C)n1CCc1ccccc1	-6%	-8%	-17%	-7%	?	59%
C#Cc1ccc([C@@H]2C=C(C(=O)OCC=C)O[C@H](OCCCCO)C2)cc1	?	-20%	18µM*	?	?	?
Oc1ccc(Oc2ccc(Oc3ccc(O)cc3)cc2)cc1	0%	-1%	-12%	-27%	5	21%
O=[N+]([O-])c1ccc(-c2c[nH]c(=S)[nH]2)cc1	?	-9%[11.6 µM]	?	40µM*	-77*	?
COc1cc(/C=C2\SC(=Nc3ccccc3OC)NC2=O)ccc1O	-10%	-11%	15%	-26%	?	-10%
COc1ccc(NC(=O)CCS(=O)(=O)c2cc3c(cc2C)NC(=O)CO3)cc1Cl	0%	/	-11%	-10%	/	36%
COc1ccc(OC)c(NC(=O)c2cc(-c3cc(C)ccc3O)n[nH]2)c1	-7%	5%	-28%	-28%	2	25µM*
CCc1ccccc1N(CC(=O)NCc1ccco1)C(=O)c1snc(C(N)=O)c1N	-35%	-19%	50µM*	20µM*	-25	?
Oc1c(Cl)cc(Cl)cc1/C=C/c1ccc2cccc(O)c2n1	-15%	-23%	28µM*	-28%	-3	23%
Cc1ccc(CSCC(=O)N/N=C/c2ccc(OCC(=O)Nc3ccc(C)cc3)cc2)cc1	-27%	?	10µM*	?	10	?
Cn1c(SCC(=O)NCC2CCCO2)nc2scc(-c3ccccc3)c2c1=O (centres undefined)	-9%	-3%	/	-21%	12	25%
COC(=O)c1ccccc1NC(=O)c1cc2nc(-c3ccc(OC)cc3)cc(C(F)(F)F)n2n1	-9%	/	40%	0%	/	-2%
CCOC(=O)c1sc(NC(=O)C2CCCO2)c(C(=O)OCC)c1C (centres undefined)	/	/	14µM*	/	/	/
O=S(=O)(NCc1ccc(F)cc1)c1ccc(N2CCCCS2(=O)=O)cc1	-13%[60.1 µM]	/	-1%	-12%	/	-3%
N#Cc1c(-c2cccs2)nc(SCC(=O)c2cccs2)[nH]c1=O	-26%	?	1%	?	-70*	?
Cc1ccc(C)c(Cn2c(=O)cc(C(F)(F)F)c3c(C)nn(C)c32)c1	-9%	/	1%	-22%	/	32%
CCc1ccccc1NC(=O)C1=C(C)C(=O)OC12CCCCCC2	-10%	/	?	-2%	/	17%
COc1ccc(/C=N/c2nc3ccccc3n2C)cc1OC	1%	-1%	79µM*	-13%	/	19%
O=C(CN1C(=O)CCSc2ccc(S(=O)(=O)N3CCCC3)cc21)Nc1cccc(Cl)c1	-6%[60.1 µM]	/	0%	-14%	/	24%
O=C(NCc1ccco1)C(c1ccc(F)cc1)N(CC1CCCO1)C(=O)Cn1nnc2ccccc21 (centres undefined)	-6%	1%	0.32µM*	-17%	-2	16%
COc1cc(-c2ccc(N=Nc3ccc4c(S(=O)(=O)O)cc(S(=O)(=O)O)c(N)c4c3O)c(OC)c2)ccc1N=Nc1ccc2c(S(=O)(=O)O)cc(S(=O)(=O)O)c(N)c2c1O	0.25µM*	/	/	/	/	/
CN(C)c1ccc(-c2cncnc2Nc2ccccc2)cc1	-4%[60.1 µM]	/	/	/	/	/
Cc1ccc(C(=O)CCS(=O)(=O)c2ccc(Br)cc2)cc1	-13%	-1%	19%	-17%	-1	22%
Cc1ccc(C(=O)NCC(=O)OCc2cc(=O)n3ccsc3n2)cc1	0%	/	84%	-4%	/	-3%

Source: PubChem BioAssay
